Measured values taken from PubChem BioAssay AID2108 (National Center for Advancing Translational Sciences (NCATS), 2009).
Results filed as inconclusive are left out. Active and inactive are the calls of the source. The call rests on the fitted dose curve; in most records, active means well fitted curve in the direction sought with a large enough effect; inconclusive means small, poorly fitted or top-dose-only effect, or effect the other way, or another doubt; inactive means no such curve, though single readings can be large or run the other way.

molecular target: Alpha-galactosidase A (Homo sapiens) (UniProt P06280); assay: Confirmation of Inhibitors of Human alpha-Galactosidase Using Spleen Homogenate; conditions: alpha-galactosidase enzyme activity; series mostly up to 56.2 µM; activity change: at the top concentration; further: 0% is about no effect
Method in brief: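 Human spleen homogenate (1 ug) with 1 mM 4-methylumbelliferyl-alpha-D-galactopyranoside in citrate-phosphate pH 5.0, 0.01% Tween-20, 37C 40 min; compounds 0.5 nM–58 uM final. Stopped at pH 10, fluorescence Ex 365/Em 440; AC50 from Hill fits.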

Chain of Alpha-galactosidase A (Homo sapiens) (P06280 32-429 limits assumed): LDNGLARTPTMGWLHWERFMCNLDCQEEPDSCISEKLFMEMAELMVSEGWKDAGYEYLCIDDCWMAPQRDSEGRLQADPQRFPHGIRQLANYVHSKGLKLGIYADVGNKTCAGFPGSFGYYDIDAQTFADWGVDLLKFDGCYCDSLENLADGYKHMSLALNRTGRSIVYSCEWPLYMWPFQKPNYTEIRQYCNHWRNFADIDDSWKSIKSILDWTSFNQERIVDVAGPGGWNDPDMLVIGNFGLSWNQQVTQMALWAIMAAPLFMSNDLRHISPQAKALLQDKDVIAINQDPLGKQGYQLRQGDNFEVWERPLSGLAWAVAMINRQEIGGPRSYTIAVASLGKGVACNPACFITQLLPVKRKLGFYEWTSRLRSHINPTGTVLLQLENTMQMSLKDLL

Structure (SMILES)	activity change	outcome
Cc1cc(/C=N/Nc2ccc([N+](=O)[O-])cn2)c(C)n1-c1ccc(C(=O)O)cc1	-6.23% (inactive)	
CCc1sc(-c2cc3ccc(O)cc3oc2=O)nc1-c1ccc(C)cc1	23.7% (inactive)	
Cn1c(-c2ccco2)nc2cc3ccccc3cc21	14.9% [at 23.6 µM] (inactive)	
Cc1ccc(C2NC(=O)c3c(sc4c3CCN(C)C4)N2)s1 (stereo unspecified)	8.42% (inactive)	
Cc1cc(C)nc(SCc2cc(=O)c(OC(=O)c3ccco3)co2)n1	2.16% [at 23.6 µM] (inactive)	
Cc1ccc(-c2nc(-c3cc4ccccc4oc3=O)sc2C)cc1	12.7% (inactive)	
Cc1ccc(S(=O)(=O)N(C)C)cc1NC(=O)COC(=O)Cc1ccc(Br)cc1	2.93% (inactive)	
O=S(=O)(c1ccccc1Br)N1CCOCC1	8.81% (inactive)	
CN(C(=O)N1CCN(S(=O)(=O)c2ccccc2)CC1)c1ccccc1	14.8% (inactive)	
O=C1c2cc(S(=O)(=O)N3CCOCC3)ccc2-c2ccc(S(=O)(=O)N3CCOCC3)cc21	11.1% (inactive)	
CC1CCc2c(nc3ncnn3c2N2CCN(c3ccccc3F)CC2)C1 (stereo unspecified)	1.27% [at 23.6 µM] (inactive)	
COc1ccccc1NCC(=O)c1ccc(C)c(C)c1	-6.57% (inactive)	
CCc1ccc(N=CC23c4ccccc4C(c4ccccc42)C2C(=O)N(c4ccc(OC)cc4)C(=O)C23)cc1 (stereo unspecified)	1.98% [at 23.6 µM] (inactive)	
CC(=O)Oc1ccc2cc(-c3nc(-c4ccccc4)c(C)s3)c(=O)oc2c1	6.44% (inactive)	
OC[C@H]1NC[C@@H](O)[C@@H](O)[C@@H]1O	-8.03% (inactive)	
CC(=O)c1cccc(S(=O)(=O)N2CCOCC2)c1	0.973% (inactive)	
CC(=O)NNc1nc2ccccc2s1	-4.19% (inactive)	
COc1ccc(OC)c(/C=C/C(=O)N(C)CC(=O)Nc2ccc(C)cc2)c1	11.4% [at 23.6 µM] (inactive)	

Structure (SMILES)	activity change	outcome
CC/C(=N\NC(=O)c1c(C)nc2ccccn12)c1ccc(Cl)cc1	-11.9% (inactive)	
Cc1ccc(S(=O)(=O)NC(=O)NN2CCCCCC2)cc1	-0.482% (inactive)	
Cc1ccccc1Nc1c(-c2cccs2)nc2cccc(C)n12	-6.82% (inactive)	
COc1cccc2ccc(/C=C/c3ccc4c(c3)OCO4)nc12	6.44% (inactive)	
CC(=O)N1CCN(c2ccc(NCc3ccccc3)cc2)CC1	-8.48% (inactive)	
COc1ccc(-n2cc(CNCCc3ncc(C)[nH]3)c(-c3ccccc3Cl)n2)cc1	-2.96% (inactive)	
CC1CCc2nc(-c3cc4c(ccc5ccccc54)oc3=O)sc2C1 (stereo unspecified)	4.94% (inactive)	
N#Cc1cccc(S(=O)(=O)N2CCOCC2)c1	6.21% (inactive)	
O=C(Nc1ccccc1)C1CCN(S(=O)(=O)c2ccccc2)CC1	11.6% (inactive)	
CC(=O)Nc1c(S(=O)(=O)c2ccccc2)c2nc3ccccc3nc2n1Cc1ccccc1	48.2% (inactive)	
Cc1ccc(S(=O)(=O)N2CCOCC2)cc1	-2.3% (inactive)	
Oc1ccc(NCc2ccccc2OCc2ccccc2)cc1		inactive
COCCn1c(=NC(=O)c2ccc3c(c2)OCO3)c(C#N)cc2c(=O)n3cccc(C)c3nc21	2.06% [at 23.6 µM] (inactive)	
O=c1oc2ccc(Cl)cc2cc1-c1nc2c(s1)CCc1ccccc1-2	5.46% (inactive)	
Cc1c(C(=O)NCc2ccccc2F)oc2ccccc12	7.79% (inactive)	
Cc1ccc(CCNC(=O)CNC(=S)N(Cc2ccccc2)Cc2cccnc2)cc1	4.95% (inactive)	
O=S(=O)(c1ccc(-c2ccccc2)cc1)N1CCOCC1	11.5% (inactive)	
CNC(=S)/N=C(\Nc1ccc(C)cc1)c1ccccc1	7.36% [at 23.6 µM] (inactive)	
